Most compounds without a hit are left out; they make up all but 3.5% or so of the library.
MITF primary – inhibitors of human MITF; 650,000 compounds, 0.91% hits; O75030; AID 1259374; AlphaScreen MITF homodimerization, bead proximity signal; inhibition, % at 2.6 µM; in the data active = inhibition above about 50%;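 note: 0% = vehicle wells with protein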
GPR151 activ – activates the human receptor GPR151; Q8TDV0; 650,000 compounds, 1% hits; activation, % at 11.2 µM; PathHunter beta-arrestin GPR151 cells, luminescence; in the data active = activation above about 4.9%;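 note: 0% = median of compound wells and 100% = cells with positive control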
Target sequence (Q8TDV0 whole entry, looked up): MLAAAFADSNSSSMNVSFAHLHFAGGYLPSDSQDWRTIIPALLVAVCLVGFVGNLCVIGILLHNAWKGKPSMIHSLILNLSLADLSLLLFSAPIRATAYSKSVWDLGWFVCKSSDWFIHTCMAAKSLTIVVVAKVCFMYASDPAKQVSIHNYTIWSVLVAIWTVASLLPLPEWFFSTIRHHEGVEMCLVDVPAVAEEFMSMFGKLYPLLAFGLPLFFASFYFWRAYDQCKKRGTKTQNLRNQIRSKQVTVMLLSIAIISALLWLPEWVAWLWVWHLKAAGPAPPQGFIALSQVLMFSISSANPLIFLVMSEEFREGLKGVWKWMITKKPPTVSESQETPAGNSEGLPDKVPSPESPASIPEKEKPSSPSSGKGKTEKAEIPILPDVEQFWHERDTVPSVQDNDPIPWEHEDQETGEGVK
FBW7 activator – activators of human E3 ligase FBW7; Q969H0; AlphaScreen FBW7–phospho-cyclin E peptide binding, activator screen; normalized activity (activation), % at 26.1 µM; 650,000 compounds, 0.13% hits; in the data active = normalized activity above about 1.9%;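 note: purified mutant Fbw7 with reduced substrate affinity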
TEAD-YAP block – TEAD-YAP interaction inhibition; HEK-TIYL cells, TEAD-Gal4/YAP UAS-luciferase luminescence; inhibition, % at 9.12 µM; 640,000 compounds, 1.4% hits; AID 1259422; in the data active = inhibition above about 32%;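 note: 0% = median of test compound wells and 100% = reference inhibitor wells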
MITF confirm – confirmation of human MITF inhibitors | shares compounds with MITF primary | AlphaScreen MITF homodimerization, biotin/His-MITF beads | inhibition, % at 2.6 µM | 4,700 compounds, 16% hits;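 active = inhibition above a cutoff derived from the DMSO control wells, cut at about 28% in these data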;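 note: 0% = MITF dimer wells with DMSO only; inhibitors lower the bead chemiluminescence by keeping MITF from dimerizing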
AS interf DR – AlphaScreen optical interference, dose response counter-screen; 480 compounds, 6% hits; shares compounds with MITF primary; IC50, µM; AlphaScreen optical interference counterscreen, cell-free; AID 1259373; call rule not given here
AS interf ctr – optically interferes with AlphaScreen signal; LysRS AlphaScreen counterscreen, signal interference, triplicate; 4,700 compounds, 7.6% hits; shares compounds with MITF primary; AID 1259376; inhibition, % at 2.6 µM;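 active = inhibition above a cutoff derived from the DMSO control wells, cut at about 30% in these data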
An asterisk follows results filed as active; . = no result given.

SMILES	MITF primary	GPR151 activ	FBW7 activator	TEAD-YAP block	MITF confirm	AS interf ctr	others
O=C(c1cc(-c2cccc(O)c2)on1)N1CCCCCC1	-8	-1	0	31	.	.
c1ccc(Nc2nc(NC3CC3)c3ncn(C4CCCCC4)c3n2)cc1	88*	0	0	-6	3	4
Oc1ccc(CNc2ccccc2F)c2cccnc12	68*	-1	-1	2	70*	100*
CCN1CCN(CCOc2ccc(Cl)cc2Br)CC1	57*	-2	0	5	9	14
CCCCC[C@H](O)/C=C/[C@H]1[C@H](O)CC(=O)[C@@H]1C/C=C\CCCC(=O)NCCCCCNC(=O)CCCCC1SC[C@@H]2NC(=O)N[C@H]12 (some centres undefined)	124*	0	.	.	124*	101*
COc1ccc(OC)c(CN2CCN(Cc3ccc(OC)c(Br)c3)CC2)c1	66*	-1	0	5	11	18
CCN(C(=O)c1cnc2n(c1=O)CCS2)c1ccccc1	51*	3	0	-8	7	9
COc1ccc(C2NC(=O)NC3=C2C(=O)N(Cc2ccccc2Cl)C3)cc1 (centres undefined)	7	1	0	2	.	.
Cc1ccc(C)c(NC(=O)CCNc2c(N3CCCC3)c(=O)c2=O)c1	1	1	0	7	.	.
CCNc1nc(NCC)nc(SCCO)n1	12	-1	0	0	.	.
CC(=O)N(/N=c1\sc2ccccc2n1C(C)=O)C(C)=O	0	1	0	10	.	.
O=C(Nc1ccccc1Oc1ccccc1)c1cc2c(=O)n3ccccc3nc2s1	-16	0	0	-4	.	.
COc1ccc(N/C=C/C(=O)c2ccc(OC)c(OC)c2)cc1	-8	1	0	-6	.	.
N#C/C(=C/Nc1ccccc1F)c1nc(-c2ccc([N+](=O)[O-])cc2)cs1	68*	2	0	-1	0	3
Cc1ccc(S(=O)(=O)Nc2c(C)cc(O)c(S(=O)(=O)c3ccc(C)cc3)c2C)cc1	4	-1	0	3	.	.
Oc1ccc(Cl)cc1CNc1nc2ccccc2[nH]1	-4	2	0	-16	.	.
CNc1nc(-c2ccccn2)nnc1-c1ccccc1	108*	-1	0	-6	107*	98*
FC(F)SCc1ccc(CNC2CCN(Cc3ccccc3)CC2)o1	54*	1	0	1	15	19
c1coc(CNc2ccc3ncc(-c4ccco4)n3n2)c1	56*	0	2	0	84*	19	AS interf DR=>6.5
COC(=O)/C(=C\N(C)C)c1ccccc1	-2	-1	0	-2	.	.
Cc1nn(C)c(C)c1-c1nc(Nc2ccc(N3CCOCC3)cc2)c2ncn(Cc3ccc(C(F)(F)F)cc3)c2n1	2	0	0	16	.	.
CN(C)CCCCOc1ccc([N+](=O)[O-])cc1	77*	1	0	5	5	-1
Cc1ccc(NC(=O)COC(=O)CSc2nc(C)cc(C)n2)cc1	7	1	0	19	.	.
COc1ccc(F)cc1S(=O)(=O)Nc1ccc2nc(C)n(-c3ccc(Cl)cc3)c(=O)c2c1	24	1	1	23	.	.
CSc1ccc(CN2CCN(Cc3ccco3)CC2)cc1	85*	0	0	1	-1	-1
SMILES	MITF primary	GPR151 activ	FBW7 activator	TEAD-YAP block	MITF confirm	AS interf ctr	others
CC(NC(=O)CN(C)CC(=O)Nc1ccccc1Br)c1ccccc1 (centres undefined)	66*	0	0	-1	-25	1
C(=N\Nc1nc2ccccc2[nH]1)/c1cccc(/C=N/Nc2nc3ccccc3[nH]2)c1	8	2	0	-12	.	.
CN1CC(=O)N2CCN(C(=O)NC3CCCCC3)C[C@@H]2C1=O	74*	0	0	1	74*	-4	AS interf DR=>6.5
CC(=O)c1cccc(-c2nc(NCCCN3CCCC3=O)c3ncn(CCN4CCCC4=O)c3n2)c1	-7	-1	0	0	.	.
CCN(CC(=O)Nc1ccc(C(C)=O)cc1)CC(=O)Nc1ccc2c(c1)OCCO2	80*	0	0	-1	9	12
Cc1cccc(N2C(=O)C3C4C=CC(O4)C3C2=O)c1C (centres undefined)	51*	0	-1	6	-1	10
Cc1c(NC(=O)CC2(C(F)(F)F)OCCO2)c(=O)n(-c2ccccc2)n1C	1	0	0	-9	.	.
CCOC(=O)c1cc(NC(=O)c2ccccc2)c(=O)oc1C	0	-3	0	-47	.	.
c1ccc(-c2cc(N3CCCCC3)nc(-c3cccnc3)n2)nc1	4	1	0	18	.	.
COc1ccc(NC(=O)CSc2nc3ccccc3nc2Cc2ccccc2OC)cc1Cl	-12	-1	0	11	.	.
CC(C)OCCCNC(=O)C(=O)Nc1cccc(C(F)(F)F)c1	-1	0	0	-6	.	.
COc1ccc(C2Nc3ccccc3NC3=C2C(=O)CC(c2ccccc2)C3)cc1OC (centres undefined)	57*	1	0	3	13	14
CCCCOC(=O)C1=C(C)NC2=C(C(=O)CC(C)(C)C2)C1c1cccnc1 (centres undefined)	-2	0	0	-8	.	.
CCOC(=O)C1CCN(C/C=C/c2ccccc2[N+](=O)[O-])CC1	54*	-1	1	5	-13	-7
O=C(Cn1cc(C(=O)c2ccco2)c2ccccc21)NCc1cccnc1	67*	0	0	5	62*	-4	AS interf DR=>6.5
COc1nccnc1NS(=O)(=O)c1ccc(NC(=O)c2ccc([N+](=O)[O-])c(C)c2)cc1	59*	-1	0	2	34*	-3	AS interf DR=>6.5
CCC(=O)c1ccccc1OCCCCN1CCN(CC)CC1	60*	4	0	8	18	13
Cc1nccn1Cc1ccc(O)c2ncccc12	82*	0	-2	10	103*	101*
CCOC(=O)c1ccc(N2C(=O)C3C(c4ccccc4Cl)OC4(C(=O)c5ccccc5C4=O)C3C2=O)cc1 (centres undefined)	-1	0	0	-7	.	.
O=C(NCc1ccccc1F)C1CN(c2nc3ccccc3s2)C1	2	1	0	-36	.	.
O=C(c1cc(F)c(F)cc1Cl)N1CCN(c2ccc([N+](=O)[O-])cc2)CC1	-6	2	0	-10	.	.
Cc1sc2ncn(CC(=O)Nc3ccccn3)c(=O)c2c1S(=O)(=O)N1CCCCC1	3	0	0	-7	.	.
CCC(=O)NNC(=O)COc1cc(C)c(Cl)c(C)c1	-10	0	0	6	.	.
COc1ccc(C(=O)N2CCN(Cc3ccco3)CC2)cc1	55*	1	0	-4	-13	6
CCCn1c(SC(C(=O)NC(N)=O)C(C)C)nc2ccccc2c1=O (centres undefined)	55*	-1	0	3	19	10
CN(CC1CCCCO1)C(=O)Cn1nnnc1CN1CCCCCC1 (centres undefined)	51*	1	0	1	13	-10
COc1ccc(NC2=C(C(C)=O)C(c3ccc(OC)cc3)C(C(C)=O)C(C)(O)C2)cc1 (centres undefined)	9	0	0	4	.	.
O=C(Nc1cc(S(=O)(=O)O)cc2cc(S(=O)(=O)O)cc(O)c12)c1ccccc1	81*	-1	0	-3	60*	10	AS interf DR=>6.5
CCSc1nc2c(c(=O)[nH]c(=O)n2C)n1CCCc1ccccc1	5	1	0	0	.	.

Bioassay records deposited in PubChem by The Scripps Research Institute Molecular Screening Center.
